Bioassay records deposited in PubChem BioAssay by National Center for Advancing Translational Sciences (NCATS).
A selection: hits, their analogues and other compounds. The true share with any hit is near 4.7%.
TRHR ag: agonists of human TRH receptor | P34981 | TRHR cells, calcium flux fluo-8, FDSS agonist mode | activation, % at 2 µM | 360,000 tested, 0.18% active | AID 493084; further: 0% is about no effect
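In this calcium-flux screen, cells bearing human TRHR are dye-loaded with fluo-8, baselined for 10 cycles, then exposed to library compounds; positive kinetic calcium responses during the agonist phase mark hits, with TRH as control.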
D1 PAM: enhances dopamine response at the human D1 receptor | potentiation, % at 10 µM | 360,000 tested, 0.036% active | HEK293 TREx D1 cells, calcium flux, dopamine EC20 potentiation | P21728; in the data active means potentiation above about 30%; further: 0% is about no effect
Target sequence (P21728 whole entry, looked up): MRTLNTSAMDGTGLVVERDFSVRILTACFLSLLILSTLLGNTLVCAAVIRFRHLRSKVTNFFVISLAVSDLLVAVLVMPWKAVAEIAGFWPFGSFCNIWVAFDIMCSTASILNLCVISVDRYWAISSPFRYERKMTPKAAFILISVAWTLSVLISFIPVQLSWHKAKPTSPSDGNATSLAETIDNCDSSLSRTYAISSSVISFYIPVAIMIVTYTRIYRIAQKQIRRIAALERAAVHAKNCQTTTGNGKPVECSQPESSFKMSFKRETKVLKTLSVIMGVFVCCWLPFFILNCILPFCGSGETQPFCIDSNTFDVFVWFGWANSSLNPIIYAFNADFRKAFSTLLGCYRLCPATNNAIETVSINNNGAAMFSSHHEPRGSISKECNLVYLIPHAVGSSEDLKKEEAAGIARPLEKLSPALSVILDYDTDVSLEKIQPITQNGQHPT
D1 agonist: agonists of human D1 dopamine receptor; HEK293 T-REx D1 cells, calcium flux, agonist mode; activation, % at 2 µM; 360,000 tested, 1% active; AID 504660; further: 0% is about no effect
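Agonism was scored from calcium flux recorded over 180 s (1 read/s) after pintool compound addition, following a 10-cycle baseline. Cells were inducible force-coupled HEK293 TREx D1, plated overnight at 30 C and loaded with no-wash calcium dye.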
TRHR enhancer: TRH receptor (human) allosteric enhancement; P34981; TRHR cells, fluo-8 calcium fluorescence, EC20 TRH enhancement; enhancement, % at 2 µM; 360,000 tested, 0.66% active; in the data active means enhancement above about 30%; further: 0% is about no effect
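TRHR-expressing cells loaded with fluo-8 calcium dye were read kinetically (ex 480/em 530) during compound addition, then stimulated with an EC20 of TRH (10 nM final). Enhancement of the Gq-mediated intracellular calcium response was scored.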
D1 antag: blocks dopamine activation of the human D1 receptor; P21728; 360,000 tested, 3.2% active; HEK293 TREx D1 cells, calcium flux, dopamine EC80; hits give low values; AID 504652; activity change, negative = inhibition, % at 10 µM; in the data active means activity change below about -30%; further: on the % scale 0 is the no-effect control and ±100 the full control effect
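HEK293 T-REx cells expressing inducible, force-coupled D1 receptor; no-wash Ca dye, 30–90 min RT. Cmpd → 180 s read at 1 Hz → EC80 DA → 180 s read.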
Numbers without * were called inactive; . = no result given. Unless noted, no stated cut-off is given here; in the data, active means activation above about 30%; inactive means the rest.

SMILES	TRHR ag	D1 PAM	D1 agonist	TRHR enhancer	D1 antag
Cc1[nH]c2ccccc2c1/C=C/C(=O)c1ccncc1	-1	-6	55*	8	7
CCCn1c(CCC(=O)Nc2ccc(C)c(Cl)c2)nc2cccnc21	-1	-2	-2	-3	-2
CCc1ccc(CN(Cc2ccco2)C(=O)c2cc(-c3ccc(C)c(F)c3)on2)cc1	-1	-3	6	3	8
COc1ccccc1CNc1ccc(-c2nc(C)no2)cc1[N+](=O)[O-]	2	-2	24	-1	-17
CCN(CC)c1ccc(C=Nc2ccc(OC)c(S(=O)(=O)N3CCOCC3)c2)c(O)c1	-3	-8	1	2	-33*
O=C1c2cccc3cc([N+](=O)[O-])cc(c23)C(=O)N1CCN1CCCC1	0	10	1	-4	7
COC(=O)c1c(NC(=O)/C(C#N)=C/c2ccc(OC)cc2)sc2c1CCC2	1	1	0	0	-7
CCc1ccc(C(=O)Nc2ccc3nc(C)ccc3c2)cc1	-1	-10	2	4	-31*
O=C1c2ccccc2NC(c2ccc(-c3ccccc3F)o2)N1O (stereo not given)	-1	-3	0	36*	.
CCOC(=O)/C(=C\C=C1/Sc2cc(OCC)c(OCC)cc2N1CC)C(C)=O	160*	2	329*	19	-43*
COc1ccc(C(=O)C(C)OC(=O)CCN2C(=O)C3CC=CCC3C2=O)cc1 (stereo not given)	0	0	1	16	-35*
Cc1cccc(N2CCN(C(=O)Cn3c(=O)c4cccn4c4ccc(F)cc43)CC2C)c1 (stereo not given)	0	-3	7	-1	5
CCCCCCN1C=CC=C/C1=C\C=C(C#N)C#N	28	7	64*	-3	-7
Oc1[nH]c2ccccc2c1N=Nc1ccccc1F	9	-6	39*	-3	-2
CCOC(=O)c1c(Nc2cc(C)cc(C)c2)nnc(-c2ccccc2)c1-c1ccccc1	0	4	-1	-3	11
CCN(CC)c1ccc2cc(-c3nc4ccccc4[nH]3)c(=O)oc2c1	207*	-10	547*	-23	-77*
O=C(O)C(Cc1ccccc1)n1cccc1 (stereo not given)	0	1	3	-1	-42*
CC(=O)Nc1nnc(/C=C/c2cccc([N+](=O)[O-])c2)s1	0	-1	-2	-1	-54*
CC(=O)c1ccc(NC(=O)c2ccc(C)c(Br)c2)cc1	-2	-8	13	8	-3
COc1cc(NC(=O)C/C(C)=N/NC(=O)c2ccccn2)c(OC)cc1Cl	0	20	1	1	3
CC(=O)Nc1ccc(NC(=O)c2cccc(Oc3ccccc3)c2)cc1	0	-5	2	2	1
CCOc1ccc(N/N=C(/C#N)C(N)=O)cc1	0	-1	1	1	16
Cc1noc(C)c1C(=O)OCC(=O)N(C)C1CCS(=O)(=O)C1 (stereo not given)	0	-2	4	2	-80*
Oc1sc(C=Nc2ccccc2)c2ccccc12	39*	-2	172*	4	-16
Cc1ccc(Cl)c(OCCN2CCc3ccccc3C2)c1	0	-22	0	-4	-40*
SMILES	TRHR ag	D1 PAM	D1 agonist	TRHR enhancer	D1 antag
Cc1cccc(C)c1NC(=O)CSc1ncc2c(n1)-c1ccc(Cl)cc1N(Cc1ccccc1)S2(=O)=O	1	0	5	-1	-8
COc1cc(C(=O)NNC(=O)C2CSC3(C)CCC(=O)N23)cc(OC)c1OC (stereo not given)	3	-3	3	1	-40*
CCc1ccc(NC(=O)CN2C(=O)C(c3ccc(Cl)cc3)=NC23CCCCC3)cc1	1	-3	2	19	1
CC(=O)N[C@H]1[C@H](OC2CCCCC2)O[C@H](COC(C)=O)[C@@H](OC(C)=O)[C@@H]1OC(C)=O	-1	11	2	7	4
Cc1ccc(C(=O)/C=C\C(=O)c2ccc(C)cc2)cc1	1	-10	2	3	-38*
COc1cccc(NS(=O)(=O)c2ccc3[nH]cc(C(=O)N(C)C4CCCCC4)c(=O)c3c2)c1	0	-3	0	-5	5
COC(=O)C1=CO[C@@H](C)[C@H]2CN3CCc4c([nH]c5ccccc45)[C@@H]3C[C@H]12	1	-7	0	-10	-52*
N#Cc1ccc(CSc2nc3c(c(=O)[nH]2)CCCC3)cc1	1	-3	1	0	1
Cc1nn(-c2nc(-c3ccc(F)cc3)cc(C(F)(F)F)n2)c(C)c1Br	1	3	3	1	4
Cc1ccc(NCc2nnc(SCC(N)=O)o2)c(C)c1	0	-1	2	-5	-9
CC1CCN(c2ccc(-c3cccc(NC(=O)C(F)(F)F)c3)nn2)CC1	-1	-10	12	6	-55*
Clc1ccc(CCNc2ncnc3nc[nH]c23)cc1	-1	-5	19	4	-35*
O=C(NCc1cccs1)c1ccc(N2CCCC2=O)cc1	1	0	2	-1	5
Cc1oc(-c2ccc(Cl)cc2)nc1CN1CCC(C(=O)N2CCN(Cc3ccccc3)CC2)CC1	1	.	33*	9	-68*
Cc1ccc(C)c(-c2nnc(NC(=O)c3ccc4c(c3)OCCO4)o2)c1	0	-2	8	-4	-37*
O=C(CCc1cn(Cc2ccccc2F)c2ccccc12)NCc1ccc(Cl)cc1	1	1	11	3	4
CN1CCC(Oc2ccccc2Sc2ccccc2)CC1	1	-10	26	7	-63*
COc1ccc(Cl)cc1NC(=O)CSc1cn(CC(=O)N2CCCCC2)c2ccccc12	1	0	4	-5	-11
COc1ccc(C2=NO[C@@H]3C(=O)N(C4CCCCC4)C(=O)[C@H]23)cc1OC	2	-7	26	-2	-35*
COC(=O)c1sc(C(C)(C)C)cc1CS(=O)(=O)c1ccc(Cl)cc1	0	-5	2	-3	-40*
CCc1cc2c(=O)n(Cc3ccco3)c(SCC(=O)NC3CCS(=O)(=O)C3)nc2s1 (stereo not given)	0	-5	0	2	8
CCOC(=O)N1CCN(c2nnnn2-c2ccccc2)CC1	1	-3	-1	2	12
Cc1cccc(C)c1NC(=O)Cn1c(=O)n(CCC(=O)NCc2ccccc2Cl)c(=O)c2sccc21	0	1	9	-3	-8
